PubChem BioAssay (NCATS)
Inconclusive results are not listed. Calls of active or inactive are those of the source. Unless noted, calls come from the whole dose curve; as a rule, active = well fitted curve in either direction with a large enough effect (not every such curve was filed as active); inconclusive = small, poorly fitted or top-dose-only effect, or another doubt; inactive = flat fitted curve, though single readings scatter.

Tests used:
[1] = target: Lysosomal acid glucosylceramidase (Homo sapiens) (UniProt P04062); assay: Glucocerebrosidase-p2 (AID 348; in the data active = potency below about 10 µM; note: potency is the fitted concentration of half-maximal effect); conditions: purified GBA, blue fluorogenic substrate, 40 min
Sequence of Lysosomal acid glucosylceramidase (Homo sapiens) (P04062 whole entry, looked up): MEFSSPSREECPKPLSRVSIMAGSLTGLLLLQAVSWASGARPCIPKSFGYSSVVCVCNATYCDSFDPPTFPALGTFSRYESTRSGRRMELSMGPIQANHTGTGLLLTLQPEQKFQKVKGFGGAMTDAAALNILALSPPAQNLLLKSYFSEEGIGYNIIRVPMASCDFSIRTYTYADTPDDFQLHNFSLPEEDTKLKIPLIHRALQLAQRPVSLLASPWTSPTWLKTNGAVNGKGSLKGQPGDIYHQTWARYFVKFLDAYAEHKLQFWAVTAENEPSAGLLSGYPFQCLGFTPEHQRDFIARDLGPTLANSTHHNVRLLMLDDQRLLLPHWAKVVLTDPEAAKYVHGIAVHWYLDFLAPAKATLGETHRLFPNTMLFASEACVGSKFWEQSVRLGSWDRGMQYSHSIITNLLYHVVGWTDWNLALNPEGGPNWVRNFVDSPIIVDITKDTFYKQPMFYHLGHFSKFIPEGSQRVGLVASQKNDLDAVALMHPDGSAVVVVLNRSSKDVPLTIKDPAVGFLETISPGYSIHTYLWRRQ
Outline: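 Compounds titrated from 0.6 nM upwards against 0.2 nM enzyme in pH 5.9 citric acid/KH2PO4, taurocholate, tween-20; blue fluorogenic substrate 80 uM, 40 min room temperature, stopped and read Ex 365/Em 440 for AC50.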

[2] = AP1 Signaling Pathway (AID 357); conditions: ME-180 (cervical carcinoma) AP-1-bla reporter, EGF-induced, beta-lactamase ratio, 5 h; at 7.69 µM (top of the series) unless noted; note: % is set by controls: 0 for no effect and ±100 for the full control effect
Outline: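 AP-1-bla ME-180 cells with beta-lactamase reporter under AP-1 response element, stimulated with EC50 EGF; compounds titrated, 5 hours at 37 degrees Celsius. CCF4 read at 460/530 nm ratio; positive and negative modulators judged by AC50.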

[3] = target: Glucocorticoid receptor (Homo sapiens) (UniProt P04150); assay: GR-GFP Redistribution (AID 450;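 active = compounds whose dose series gives a full or clear partial fitted curve of increased nuclear translocation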; note: potency is the fitted concentration of half-maximal effect); conditions: U2OS GR-GFP nuclear translocation, laser cytometry, 2 h
Sequence of Glucocorticoid receptor (Homo sapiens) (P04150 whole entry, looked up, the tested form may be a part): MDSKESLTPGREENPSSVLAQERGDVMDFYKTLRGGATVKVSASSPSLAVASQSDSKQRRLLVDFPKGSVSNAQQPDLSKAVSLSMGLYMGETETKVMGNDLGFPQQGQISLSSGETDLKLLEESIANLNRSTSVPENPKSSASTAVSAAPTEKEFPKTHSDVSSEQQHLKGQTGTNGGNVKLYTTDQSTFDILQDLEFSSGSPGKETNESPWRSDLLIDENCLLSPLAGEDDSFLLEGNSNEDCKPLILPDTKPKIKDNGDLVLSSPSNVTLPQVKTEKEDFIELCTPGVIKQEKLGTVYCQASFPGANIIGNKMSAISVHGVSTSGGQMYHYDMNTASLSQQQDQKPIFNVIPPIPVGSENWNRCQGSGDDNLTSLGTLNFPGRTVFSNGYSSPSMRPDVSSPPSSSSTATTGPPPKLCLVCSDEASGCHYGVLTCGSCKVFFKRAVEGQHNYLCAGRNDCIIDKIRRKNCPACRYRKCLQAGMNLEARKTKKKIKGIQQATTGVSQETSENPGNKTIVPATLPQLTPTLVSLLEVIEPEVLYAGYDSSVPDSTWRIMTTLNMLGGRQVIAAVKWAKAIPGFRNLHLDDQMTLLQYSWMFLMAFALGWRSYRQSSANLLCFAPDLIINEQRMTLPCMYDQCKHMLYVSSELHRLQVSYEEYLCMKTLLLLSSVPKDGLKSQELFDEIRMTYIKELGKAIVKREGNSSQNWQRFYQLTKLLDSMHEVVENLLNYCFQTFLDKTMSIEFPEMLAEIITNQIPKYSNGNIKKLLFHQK

[4] = target: Glucocorticoid receptor (Homo sapiens) (UniProt P04150); assay: GR-EFC Redistribution (AID 451; calls by dose curve; note: potency is the fitted concentration of half-maximal effect); conditions: CHO-K1 GR-EFC translocation, beta-gal luminescence, 2 h
Outline: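 Translocation of GR-ED fusion to nuclear EA restores b-gal, read by luminescence after 1 h room-temperature detection. Engineered CHO-K1 biosensor cells, 1,000/well, exposed 2 h at 37 C to titrations up to 46 uM final.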

[5] = target: Mitogen-activated protein kinase 10 (Mus musculus) (UniProt Q61831); assay: JNK3 AlphaScreen Assay (AID 530); conditions: JNK3 lysate, c-Jun phosphorylation; series mostly up to 11.4 µM;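 note: kinase came from lysate of stimulated human HepG2 cells; signal reports phosphorylation of biotinylated GST-cJun 1-79 at Ser73 with 10 µM ATP; % is set by controls: 0 for no effect and ±100 for the full control effect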
Outline: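 Room-temperature AlphaScreen kinase assay; pre-activated HepG2 lysate as JNK3 source, biotin-GST-cJun(1-79) substrate, 10 uM ATP, compound 15 min preincubation.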

Cc1c(Cl)cc(C(C)(C)C)c(O)c1Cc1c(C)c(Cl)cc(C(C)(C)C)c1O
inactive: Potency [1] > 11.4 µM | activity change, negative = inhibition [2] 10.4% | Potency [3] > 46 µM | Potency [4] > 9.22 µM | Potency [5]
